The values that follow come from PubChem BioAssay.

A number with no mark means an inactive call. For some assays here: Entries with a potency or affinity are not part of this list. Activity calls are given as the source filed them. Unless noted, no rule for the calls is given here.

Experiment [1] in a line: antimalarial activity against Dd2 strain (AID 2302;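 active = growth inhibition above 50% at the single 2 µM test dose, taken to imply half-maximal potency below 2 µM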;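 also: 0% = DMSO untreated growth and 100% = chloroquine plus artemisinin killed control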). Particulars: P. falciparum Dd2 in RBCs, LDH growth readout, 72 h; at 2 µM; stronger effect = higher value.
Experiment [2] is described as follows: human hepatoma cell viability loss – ATP luminescence, cytotoxicity control for P. falciparum antimalarial project, primary screen (AID 2303;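 active = inhibition above 50%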;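 also: 0% = DMSO wells and 100% = digitonin-killed cells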). Particulars: HepG2 viability, 24-48 h, at 10 µM, stronger effect = higher value.
Experiment [3] has as its target L-lactate dehydrogenase (Plasmodium falciparum (isolate CDC / Honduras)) (UniProt Q27743). Kind of experiment: PfLDH activity inhibition – cell lysate, 3D7 strain, counter-screen for P. falciparum growth inhibition project (AID 2304).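 Also: 0% = vehicle and 100% = reference inhibitor.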 As to conditions: P. falciparum 3D7 crude extract, LDH APAD/NBT absorbance; at 2 µM; stronger effect = higher value.
Experiment [4] is described as follows: inhibition of 3D7 malaria parasite growth – strain 3D7 (AID 2306).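 Also: 0% = DMSO wells and 100% = chloroquine plus artemisinin control wells.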 Particulars: P. falciparum 3D7 erythrocytic growth, LDH absorbance, 72 h; at 2 µM; stronger effect = higher value.
The target in experiment [5] is Calcium-dependent protein kinase 1 (Plasmodium falciparum (isolate 3D7)) (UniProt P62344). The experiment in a line: PfCDPK1 kinase inhibitors, biochemical, TCAMS library (AID 1159585; cut-off not given, nearly all actives have IC50 up to about 0.98 µM;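 also: inhibitors leave more ATP so luminescence rises with inhibition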). As to conditions: recombinant PfCDPK1, Kinase-Glo ATP depletion luminescence. (In general: In Kinase-Glo more light means more ATP remaining.)
Chain of Calcium-dependent protein kinase 1 (Plasmodium falciparum (isolate 3D7)) (P62344 whole entry, looked up): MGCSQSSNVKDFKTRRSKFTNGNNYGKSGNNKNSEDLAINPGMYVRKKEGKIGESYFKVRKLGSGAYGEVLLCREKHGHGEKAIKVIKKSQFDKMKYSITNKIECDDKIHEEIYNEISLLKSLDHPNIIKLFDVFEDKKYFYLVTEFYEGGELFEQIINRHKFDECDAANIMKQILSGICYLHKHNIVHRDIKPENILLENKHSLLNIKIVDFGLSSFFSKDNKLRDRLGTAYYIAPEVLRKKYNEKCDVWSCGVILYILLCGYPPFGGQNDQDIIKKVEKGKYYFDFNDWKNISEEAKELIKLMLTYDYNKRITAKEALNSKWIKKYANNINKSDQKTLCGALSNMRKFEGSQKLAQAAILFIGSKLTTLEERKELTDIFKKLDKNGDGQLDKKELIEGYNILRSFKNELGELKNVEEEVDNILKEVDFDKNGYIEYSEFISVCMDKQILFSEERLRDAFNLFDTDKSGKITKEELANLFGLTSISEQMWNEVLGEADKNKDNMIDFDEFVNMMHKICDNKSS
Experiment [6] addresses Plasmodium falciparum protein kinase 6 (PK6, PF3D7_1337100) (UniProt Q8IDW1). Kind of experiment: PfPK6 kinase inhibitors, biochemical, TCAMS library (AID 1159586). As to conditions: recombinant PfPK6, Kinase-Glo ATP depletion luminescence.
Experiment [7] has as its target Protein kinase 7 (PK7), Plasmodium falciparum 3D7 (PF3D7_0213400) (UniProt Q7YTF7). The experiment in a line: inhibition of Plasmodium PK7 catalytic activity – biochemical, TCAMS antimalarial set, Kinase-Glo luminescence (AID 1159587). As to conditions: recombinant PfPK7, Kinase-Glo ATP depletion luminescence.
Experiment [8] deals with Calcium-dependent protein kinase 4 (Plasmodium falciparum (isolate 3D7)) (UniProt Q8IBS5). Kind of experiment: PfCDPK4 kinase inhibitors, biochemical, TCAMS library (AID 1159588; cut-off not given, nearly all actives have IC50 up to about 0.91 µM). As to conditions: recombinant PfCDPK4, Kinase-Glo ATP depletion luminescence.
Chain of Calcium-dependent protein kinase 4 (Plasmodium falciparum (isolate 3D7)) (Q8IBS5 whole entry, looked up): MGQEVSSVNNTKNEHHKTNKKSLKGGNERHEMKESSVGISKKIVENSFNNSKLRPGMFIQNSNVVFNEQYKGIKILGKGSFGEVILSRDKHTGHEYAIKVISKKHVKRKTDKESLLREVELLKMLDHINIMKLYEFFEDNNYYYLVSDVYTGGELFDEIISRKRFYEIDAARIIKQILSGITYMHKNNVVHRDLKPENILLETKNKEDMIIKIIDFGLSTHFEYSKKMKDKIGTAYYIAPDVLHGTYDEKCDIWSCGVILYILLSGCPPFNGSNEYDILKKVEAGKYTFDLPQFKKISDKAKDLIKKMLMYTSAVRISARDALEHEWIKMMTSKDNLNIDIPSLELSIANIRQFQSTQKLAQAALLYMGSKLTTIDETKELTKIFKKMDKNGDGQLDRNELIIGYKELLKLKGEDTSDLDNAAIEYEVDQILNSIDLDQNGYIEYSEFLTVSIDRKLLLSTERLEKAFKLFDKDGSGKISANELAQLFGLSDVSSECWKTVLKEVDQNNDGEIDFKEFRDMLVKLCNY

Chain of Plasmodium falciparum protein kinase 6 (PK6, PF3D7_1337100) (Q8IDW1 1-305): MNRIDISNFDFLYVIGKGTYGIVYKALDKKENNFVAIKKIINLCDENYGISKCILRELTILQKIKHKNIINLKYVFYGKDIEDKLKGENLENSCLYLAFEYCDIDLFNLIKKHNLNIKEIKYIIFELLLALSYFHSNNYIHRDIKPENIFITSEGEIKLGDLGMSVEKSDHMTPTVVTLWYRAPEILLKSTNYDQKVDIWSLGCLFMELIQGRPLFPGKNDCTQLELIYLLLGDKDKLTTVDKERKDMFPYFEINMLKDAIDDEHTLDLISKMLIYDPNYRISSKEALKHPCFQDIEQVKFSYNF
Chain of L-lactate dehydrogenase (Plasmodium falciparum (isolate CDC / Honduras)) (Q27743 whole entry, looked up): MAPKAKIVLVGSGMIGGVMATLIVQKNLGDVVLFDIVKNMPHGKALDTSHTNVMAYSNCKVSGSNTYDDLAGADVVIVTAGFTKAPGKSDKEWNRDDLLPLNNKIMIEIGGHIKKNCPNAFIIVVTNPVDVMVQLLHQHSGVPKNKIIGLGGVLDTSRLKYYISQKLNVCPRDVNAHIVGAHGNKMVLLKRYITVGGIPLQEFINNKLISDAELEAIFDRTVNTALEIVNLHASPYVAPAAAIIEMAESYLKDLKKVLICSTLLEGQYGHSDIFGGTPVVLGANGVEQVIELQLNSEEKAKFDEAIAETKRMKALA
Chain of Protein kinase 7 (PK7), Plasmodium falciparum 3D7 (PF3D7_0213400) (Q7YTF7 1-343): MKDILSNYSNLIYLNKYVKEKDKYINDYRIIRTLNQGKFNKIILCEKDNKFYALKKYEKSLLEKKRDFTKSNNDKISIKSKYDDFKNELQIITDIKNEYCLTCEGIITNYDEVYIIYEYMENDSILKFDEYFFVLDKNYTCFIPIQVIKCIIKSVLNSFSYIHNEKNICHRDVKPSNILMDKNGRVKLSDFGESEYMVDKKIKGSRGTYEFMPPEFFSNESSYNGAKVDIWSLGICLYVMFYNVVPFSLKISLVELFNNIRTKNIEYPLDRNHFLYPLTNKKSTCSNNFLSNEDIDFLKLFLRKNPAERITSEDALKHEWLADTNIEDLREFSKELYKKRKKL

As for `CN1CCCC(CN2CCN(Cc3cccc(-c4ccc(-c5nc6ccccc6[nH]5)cc4)c3)CC2)C1` (configuration not stated), the growth inhibition is 101% (active) in experiment [1] and 100% (active) in experiment [4]. Further, the inhibition (commonly the drop in the measured response relative to a control, in per cent) was 73% (active) in experiment [2] and -2% in experiment [3]. The result in experiment [5], in experiment [6], in experiment [7] and in experiment [8] was inactive.
On to `N#CCOc1c(C2CCN(CCCCNC(=O)c3ccc(-c4ccc(C(F)(F)F)cc4)cc3)CC2)ccc2c1CCCC2`, for which the results for the growth inhibition in experiment [1] and in experiment [4] were 48% and 97% (active), respectively. In addition, the inhibition in experiment [2] was 59% (active); in experiment [3] it was 4%. Further, the outcome in experiment [5], in experiment [6], in experiment [7] and in experiment [8] was inactive.
Take `O=C(Nc1ccc(Cl)cc1)OCCn1nnnc1C(c1ccc(Cl)cc1)N1CCOCC1` (configuration not stated): the results for the growth inhibition in experiment [1] and in experiment [4] were 79% (active) and 90% (active), respectively. The inhibition in experiment [2] was 1%; in experiment [3], 4%. Further, the outcome in experiment [5], in experiment [6], in experiment [7] and in experiment [8] was inactive.
For the compound `COc1cc(C2CCN(CCCCNC(=O)c3ccc(NC(=O)c4cc(C(F)(F)F)cc(C(F)(F)F)c4)cc3)CC2)ccc1OC(C)C`, the growth inhibition in experiment [1] and in experiment [4] was 100% (active) throughout. For the same compound, the inhibition was 21% in experiment [2] and 4% in experiment [3]. Also, the outcome in experiment [5], in experiment [6], in experiment [7] and in experiment [8] was inactive.
Take `NC(N)=NC(=O)Nc1cc(Br)c(Br)c(Br)c1`: the growth inhibition in experiment [1] was 89% (active); in experiment [4], 101% (active). Moreover, the results for the inhibition in experiment [2] and in experiment [3] were 0% and 1%, respectively. The outcome in experiment [5], in experiment [6], in experiment [7] and in experiment [8] was inactive.
For `Oc1ccc(C2CNCCc3c2cc(O)c(OCc2ccccc2)c3Cl)cc1` (configuration not stated), the growth inhibition in experiment [1] is 8%; in experiment [4], 98% (active). For the same compound, the inhibition was 14% in experiment [2] and 5% in experiment [3]. For the same compound, the outcome in experiment [5], in experiment [6], in experiment [7] and in experiment [8] was inactive.
Consider `Cc1nc(-c2cccc3c(NC(=O)N4CCc5cc6nccc(N7CCN(C)CC7)c6cc54)cccc23)no1`, for which the growth inhibition was 97% (active) in experiment [1] and 100% (active) in experiment [4]. In addition, the results for the inhibition in experiment [2] and in experiment [3] were 45% and 2%, respectively. For the same compound, the result in experiment [5], in experiment [6], in experiment [7] and in experiment [8] was inactive.
`O=C(Nc1ccc(S(=O)(=O)N2CCCCCC2)cc1)c1cc(-c2ccccc2O)n[nH]1`: the growth inhibition in experiment [1] was 76% (active); in experiment [4], 100% (active). Besides, the inhibition is 16% in experiment [2] and 6% in experiment [3]. Further, the result in experiment [5], in experiment [6], in experiment [7] and in experiment [8] was inactive.
As for `N#CNC(=NCCCSc1csc(N=C(N)N)n1)NCCCCCCCCN=C(NC#N)NCCSCc1csc(N=C(N)N)n1`, the growth inhibition in experiment [1] was 24%; in experiment [4], 91% (active). Besides, the inhibition is -1% in experiment [2] and -4% in experiment [3]. The result in experiment [5], in experiment [6], in experiment [7] and in experiment [8] was inactive.
`O=C(NC1CCCCC1)c1csc(C2CCCN(C(=O)c3ccc(O)c(-c4cccc(C(F)(F)F)c4)c3)C2)n1` (configuration not stated): the growth inhibition was 85% (active) in experiment [1] and 96% (active) in experiment [4]. Also, the inhibition in experiment [2] is 8%; in experiment [3] it was 5%. Moreover, the outcome in experiment [5], in experiment [6], in experiment [7] and in experiment [8] was inactive.
On to `CCOC(=O)c1ccc(OCCCCCCOc2ccc(Br)cc2)cc1`, for which the growth inhibition in experiment [1] was -2%; in experiment [4], 98% (active). For the same compound, the inhibition in experiment [2] was 12%; in experiment [3], -4%. The result in experiment [5], in experiment [6], in experiment [7] and in experiment [8] was inactive.
For the compound `O=c1cc(NCCCNCc2cc(Cl)c(Cl)cc2Cl)[nH]c2ccccc12`, the values for the growth inhibition in experiment [1] and in experiment [4] were 20% and 93% (active), respectively. Moreover, the inhibition was 7% in experiment [2] and -1% in experiment [3]. For the same compound, the outcome in experiment [5], in experiment [6], in experiment [7] and in experiment [8] was inactive.
For the compound `CCCCCCN(CCCCCC)CC(O)c1c(OC)ccc2ccccc12` (configuration not stated), the growth inhibition in experiment [1] was 100% (active); in experiment [4] it was 101% (active). Besides, the inhibition in experiment [2] was 18%; in experiment [3] it was -1%. The outcome in experiment [5], in experiment [6], in experiment [7] and in experiment [8] was inactive.
As to `NC1CCN(Cc2cccc(-c3csc(-c4nc5ccccc5[nH]4)c3)c2)C1` (configuration not stated), the growth inhibition in experiment [1] is 10%; in experiment [4] it was 99% (active). Moreover, the inhibition was 10% in experiment [2] and 2% in experiment [3]. Besides, the result in experiment [5], in experiment [6], in experiment [7] and in experiment [8] was inactive.
As to `N#CCCN1CCN(Cc2cccc(-c3ccc(-c4nc5ccc(C(F)(F)F)cc5[nH]4)cc3)c2)CC1`, the values for the growth inhibition in experiment [1] and in experiment [4] were 63% (active) and 101% (active), respectively. The inhibition is 23% in experiment [2] and 4% in experiment [3]. In addition, the result in experiment [5], in experiment [6], in experiment [7] and in experiment [8] was inactive.
With `Cc1ccc(-c2cc(C(=O)Nc3ccc(S(=O)(=O)N4CC(C)OC(C)C4)cc3)[nH]n2)c(O)c1` (configuration not stated), the results for the growth inhibition in experiment [1] and in experiment [4] were 98% (active) and 91% (active), respectively. Moreover, the inhibition in experiment [2] was 16%; in experiment [3], -1%. In addition, the outcome in experiment [5], in experiment [6], in experiment [7] and in experiment [8] was inactive.
On to `CO/C(=C\C=C\c1cc2cc(Cl)c(Cl)cc2[nH]1)C(=O)NCCCN1CCN(c2cccc(OCC(=O)Nc3ccccc3)c2)CC1`, for which the growth inhibition was 81% (active) in experiment [1] and 100% (active) in experiment [4]. The results for the inhibition in experiment [2] and in experiment [3] were 49% and -1%, respectively. Besides, the result in experiment [5], in experiment [6], in experiment [7] and in experiment [8] was inactive.
`O=C(CC1NC(=O)c2ccccc21)Nc1ccc(-c2ccc(-c3nc4ccc(C(F)(F)F)cc4[nH]3)cc2)cc1` (configuration not stated): the growth inhibition in experiment [1] was 70% (active); in experiment [4], 87% (active). Further, the inhibition was 39% in experiment [2] and -2% in experiment [3]. For the same compound, the outcome in experiment [5], in experiment [6], in experiment [7] and in experiment [8] was inactive.
Regarding `Cc1cc(N[C@@H](Cc2ccccc2)C(=O)NCCOc2ccccc2)nc(NCCc2ccc(F)cc2)n1`, the growth inhibition in experiment [1] is 86% (active); in experiment [4], 99% (active). Also, the inhibition was 5% in experiment [2] and 1% in experiment [3]. Moreover, the result in experiment [5], in experiment [6], in experiment [7] and in experiment [8] was inactive.
